The structures appear in SMILES notation. Inconclusive results are not listed. Entries that show only a call come without a potency. Active and inactive are the calls of the source. Calls follow the shape of the full dose curve.
Potency is read from the fitted curve at half-maximal effect.

A short description of this experiment: qHTS assay to identify small molecule agonists of the progesterone receptor (PR) signaling pathway - cell viability counter screen (AID 1346799). Also: nearly all actives have a fitted effect of over 45% in size. The following applies: PR-UAS-bla HEK293T viability, CellTiter-Glo luminescence, 16 h; series mostly up to 92.4 µM. The source says:
National Center for Advancing Translational Sciences [NCATS]
NIH Chemical Genomics Center [NCGC]
U.S. Environmental Protection Agency [EPA]
National Institutes of Environmental Health Sciences [NIEHS]
National Toxicology Program [NTP]
U.S. Food and Drug Administration [FDA]
Progesterone receptor (PR), a nuclear hormone receptor, plays an important role in development, metabolic homeostasis and reproduction. It is activated by the steroid hormone progesterone. Endocrine disrupting chemicals (EDCs) and their interactions with steroid hormone receptors like PR causes disruption of normal endocrine function. To identify the compounds that stimulate PR signaling, a PR-UAS-bla GripTite cell line i.e. PR-UAS-bla HEK293T (Invitrogen, Carlsbad, CA, USA) containing a beta-lactamase reporter gene under the control of an UAS response element was used to screen Tox21 10K compound library. The cytotoxicity of the Tox21 compound library against the PR-bla cell line was tested in parallel by measuring the cell viability using CellTiter-Glo assay in the same wells.
Tox21 Assay Protocol Summary:
PR-UAS-bla HEK293T cells were dispensed at 3,000 cells/5 uL of assay medium containing 2% charcoal stripped FBS per well into black wall/clear-bottom 1536-well plates using a Multidrop Combi (ThermoFisher Scientific, Waltham, MA) dispenser. After the assay plates were incubated at a 37C and 5% CO2 for 6 hr, 23 nL of compounds dissolved in DMSO, positive controls or DMSO only was transferred to the assay plate by a Pintool station (Kalypsys, San Diego, CA). The plates were incubated at 37C and 5% CO2 for 16 hr. Then 1 uL of LiveBLAzer B/G FRET substrate was added using a Flying Reagent Dispenser (FRD, Aurora Discovery, San Diego, CA), the plates were incubated at room temperature for 2 hours, and fluorescence intensity was measured by an Envision plate reader (PerkinElmer, Shelton, CT). For cell viability readout that measures cytotoxicity, 4 uL/well of CellTiter-Glo reagent was added into the assay plates using a FRD. After 30 min incubation at room temperature, the luminescence intensity in the plates was measured using a ViewLux (PerkinElmer) plate reader.
For `CC(C)CCON=O`, the Potency result is “inactive”.
For `O=C(Cc1ccccc1)OCCc1ccccc1`, the Potency result is “inactive”.
To `Cc1cccc(C)c1NC1=NCCCS1` belongs “inactive”; to `CCOc1cccc(C2(N3CCN(c4ccccc4)CC3)CCC(C)CC2)c1` (stereo not given), “inactive”; to `CCSCc1ccccc1OC(=O)NC`, “inactive”.
As for `OCC1CO1` (stereo not given), the entry is “inactive”; as for `O=[N+]([O-])O[C@H]1CO[C@H]2[C@@H]1OC[C@H]2O[N+](=O)[O-]`, “inactive”.
Consider `C1CS1`, for which the Potency entry is “inactive”.
Regarding `NCCc1cc(O)c(O)cc1O`, the Potency result is “inactive”.
As for `CC(Cl)C(=O)O` (stereo not given), the entry is “inactive”.
In the case of `CCOP(=S)(OCC)SCSc1cc(Cl)ccc1Cl`, the Potency entry was “inactive”.
As for `CC(Oc1cccc(Cl)c1)C(=O)O` (stereo not given), the entry is “inactive”.
Take `c1ccc2c(c1)sc1ccccc12`: the Potency entry was “inactive”.
For `COC(=O)C1(O)c2ccccc2-c2ccccc21`, the Potency result is “inactive”.
With `CN[C@@H](C)[C@H](O)c1ccccc1`, the Potency entry was “inactive”.
Take `COC(=O)Cc1ccccc1`: the Potency entry is “inactive”.
With `CCCCCCCCP(=O)(O)O`, the Potency is 27.3 µM (active).
To `CCC1(CC)C(=O)NC(=O)NC1=O` belongs “inactive”; to `O=S(=O)(c1ccccc1)c1ccccc1`, “inactive”.
Consider `CON(C)C(=O)Nc1ccc(Cl)cc1`, for which the Potency entry was “inactive”.
As to `CCCCC(CC)CO[N+](=O)[O-]` (stereo not given), the Potency result was “inactive”.
`O=P(OCC(Br)CBr)(OCC(Br)CBr)OCC(Br)CBr` (stereo not given): the Potency entry was “inactive”.
With `CC1(C)[C@H](C(=O)O[C@H](C#N)c2cccc(Oc3ccccc3)c2)[C@@H]1C=C(Br)Br`, the Potency result was “inactive”.
For the molecule `Cc1ccc(N)c(C)c1`, the Potency result was “inactive”.
Consider `CC(Cc1ccccc1)NCc1ccccc1Cl` (stereo not given), for which the Potency result was “inactive”.
On to `C[C@H]1O[C@H](OC2[C@@H](O)[C@@H](O)C(O)[C@H](O)[C@H]2O)[C@@H](N)C[C@@H]1N=C(N)C(=O)O` (stereo not given in full), for which the Potency result is “inactive”.
Turning to `CCCCNC(=O)OCC#CI`, the Potency entry was “inactive”.
`CCNC(=O)NC(=O)/C(C#N)=N/OC`: the Potency entry was “inactive”.
With `CCCCCBr`, the Potency entry was “inactive”.
As for `N#CC(C#N)=Cc1ccc(O)c(O)c1`, the entry is “inactive”; as for `CCN(C(C)=O)c1cccc(-c2ccnc3c(C#N)cnn23)c1`, “inactive”.
On to `CCCCCl`, for which the Potency entry is “inactive”.
As for `CC[N+]1(C)CCCC(OC(=O)C(O)(c2ccccc2)c2ccccc2)C1` (stereo not given), the Potency result is “inactive”.
As to `O=C(O)c1cc(I)cc(I)c1I`, the Potency entry is “inactive”.
Take `c1ccc2c(c1)-c1cccc3cccc-2c13`: the Potency entry was “inactive”.
Turning to `CC(C)(C)CC(C)(C)c1ccc(O)cc1`, the Potency is 48.6 µM (active).
In the case of `CC(C)(C)OOC(C)(C)CCC(C)(C)OOC(C)(C)C`, the Potency result is “inactive”.
For `C1CCNCC1`, the Potency entry was “inactive”.
`CCC(C)(C)O`: the Potency result is “inactive”.
As for `O=C(O)c1ccc(=O)[nH]c1`, the entry is “inactive”.

Source of the values: PubChem BioAssay (Tox21).
